Screens from PubChem BioAssay.
Vaccinia Venus: inhibitors of vaccinia virus (Venus reporter). 330,000 tested, 0.46% active. Vaccinia virus Venus reporter expression, fluorescence. Potency, µM (highest dose often 36.5 µM), for inactives: at the highest dose activity change, negative = inhibition, usual class: inhibitors; calls by dose curve; tested in A549 cells; note: % is set by controls: 0 for no effect and ±100 for the full control effect; nearly all actives have a fitted effect of over 30% in size
AMA1-RON2 inh: AMA1-RON2 (P. falciparum) interaction inhibition; AlphaScreen AMA1-biotinylated RON2 peptide binding; Potency, µM (doses to about 58.2 µM), for the others: top-dose activity change, negative = inhibition, most hits filed as inhibitors; 360,000 tested, 0.2% active; AID 720542;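 note: 0% = vehicle wells and -100% = peptide control; nearly all actives have a fitted effect of over 45% in size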
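AMA1 (3D7) with his tag at 25 nM final met compounds first, then biotinylated RON2 peptide at 25 nM; detection used donor plus acceptor beads, 10 µg/mL apiece, read by AlphaScreen after 30 min at room temperature.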
Vaccinia mCherry: inhibitors of vaccinia virus infection (mCherry reporter signal); Vaccinia virus mCherry reporter infection, fluorescence; Potency, µM (series often up to 36.5 µM), for inactives: top-dose activity change, negative = inhibition, actives largely listed as inhibitors; 310,000 tested, 0.63% active; AID 720579; calls by dose curve; tested in A549 cells; note: % is set by controls: 0 for no effect and ±100 for the full control effect; nearly all actives have a fitted effect of over 35% in size
AmpC no deterg: blocks E. coli AmpC beta-lactamase in detergent-free assay; P00811; AmpC nitrocefin hydrolysis, absorbance 480 nm, 0.0001% Triton; Potency, µM (doses to about 57.1 µM), for the others: top-dose activity change, negative = inhibition, actives largely listed as inhibitors; 330,000 tested, 0.52% active;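 note: plate controls were no compound for no effect and no enzyme for full effect; nearly all actives have a fitted effect of over 20% in size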
Target sequence (P00811 whole entry, looked up): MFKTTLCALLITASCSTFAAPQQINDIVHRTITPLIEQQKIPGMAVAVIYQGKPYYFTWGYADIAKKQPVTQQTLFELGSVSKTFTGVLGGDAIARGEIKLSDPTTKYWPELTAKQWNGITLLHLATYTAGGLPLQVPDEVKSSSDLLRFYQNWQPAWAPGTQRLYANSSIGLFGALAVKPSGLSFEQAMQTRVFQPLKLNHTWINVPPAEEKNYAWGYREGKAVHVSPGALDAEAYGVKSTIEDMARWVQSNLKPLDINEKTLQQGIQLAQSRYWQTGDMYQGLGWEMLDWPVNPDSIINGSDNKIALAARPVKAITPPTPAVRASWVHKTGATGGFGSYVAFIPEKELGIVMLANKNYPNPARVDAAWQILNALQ
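AmpC (5.3 nM in the dispensed reagent) in 20 mM phosphate pH 7.0 with 0.01% (detergent screen) or 0.0001% Triton X-100 was preincubated with compounds for 15 min at room temperature. Nitrocefin was then added from an 800 uM solution, and hydrolysis was followed at 480 nm.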
AmpC inh detg: inhibitors of E. coli AmpC beta-lactamase with detergent | AmpC hydrolysis of nitrocefin, absorbance 480 nm, 0.01% Triton | Potency, µM (titrated, usually from 114 µM), without a hit: at the top dose activity change, negative = inhibition, actives largely listed as inhibitors | AID 485294 | P00811 | 370,000 tested, 0.041% active;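 note: 0% = no-compound wells and -100% = no-enzyme wells; nearly all actives have a fitted effect of over 25% in size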
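AmpC (5.3 nM in the dispensed reagent) in 20 mM phosphate pH 7.0 with 0.01% (detergent screen) or 0.0001% Triton X-100 was preincubated with compounds for 15 min at room temperature. Nitrocefin was then added from an 800 uM solution, and hydrolysis was followed at 480 nm.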
SARS PLpro yeast: SARS-CoV PLP inhibition in yeast; Potency, µM (series often up to 32.9 µM), without a hit: top-dose activity, positive = growth rescue, most hits filed as activators; S. cerevisiae expressing SARS-CoV PLpro, growth rescue; 330,000 tested, 0.19% active; AID 485353; calls by dose curve; note: 0% is about no effect; nearly all actives have a fitted effect of over 55% in size
Starred values were filed as active, the others as inactive; i = inactive; ? = inconclusive; · = no result shown; [ ] = another dose, or the depositor's remark. This is a sample that favours compounds with a hit; in the whole collection about 1.4% have one here. Unless noted, calls come from the whole dose curve; as a rule, active = well fitted curve in the direction sought with a large enough effect; inconclusive = small, poorly fitted or top-dose-only effect, or another doubt; inactive = no such curve, though single readings can be large; an effect the other way counts as inactive or inconclusive. Potency is the fitted concentration of half-maximal effect.

SMILES	Vaccinia Venus	AMA1-RON2 inh	Vaccinia mCherry	AmpC no deterg	AmpC inh detg	SARS PLpro yeast
O=[N+]([O-])c1ccc(C(O)CN=Cc2ccc(O)cc2O)cc1 (stereo not drawn)	-5%	73%	-15%	13µM*	-4%	0%
COC(=O)c1cc(CNC(=O)c2cccc(F)c2)cc(NC(=O)c2ccccc2OC)c1	-1%	·	-5%	·	·	·
c1ccc(-c2cn(C[C@H]3CC[C@@H]([C@@H]4CC[C@H](Cn5cc(-c6ccccn6)nn5)O4)O3)nn2)nc1	-4%	1µM*	i	28%	1%	25%
COc1cccc(-c2nc3cc4c(cc3cc2CN(C(=O)c2csc(C)n2)C2CC2)CCC4)c1OC	-24%	·	?	·	·	·
CCCC(=O)OCCNc1cc(Sc2nc3ccccc3[nH]2)c2nonc2c1[N+](=O)[O-]	?	-25%	?	13µM*	?	-8%
CCN(CC)C(=O)Cn1ncc2c([nH]c3ccccc32)c1=O	-3%	·	-4%	·	14%	·
N#C/C(C(=O)Nc1ccc(Cl)cc1)=C(/S)Nc1ccccc1	-21%	17%	?	?	40µM*	-13%
c1cnc(N2CCN(Cc3c[nH]c4ccccc34)CC2)nc1	13µM*	-8%	·	-8%	-8%	1%
CC(OC(=O)C1=Cc2ccccc2OC1)C(=O)NC1CCCC1 (stereo not drawn)	-16%	-15%	-12%	0.16µM*	2%	-1%
CC(NC(=O)c1cc(F)ccc1F)c1nnc2n1CCN(Cc1ccco1)CC2 (stereo not drawn)	0%	·	-2%	·	·	·
COCC(=O)Nc1cc(C(=O)N2CC3CCCC2C3)c2c(c1)nc(-c1ccncc1)n2C (stereo not drawn)	-6%	·	-2%	·	·	·
CC(=O)N1CCc2cc(S(=O)(=O)NC(Cc3ccccc3)C(=O)NCc3ccccc3)ccc21 (stereo not drawn)	-9%	·	-13%	·	3%	·
C=C1CC(Cn2cc(Br)c(=O)[nH]c2=O)(c2ccc(-c3ccccc3)cc2)OC1=O (stereo not drawn)	7.9µM*	-7%	2.8µM*	·	·	·
O=C(Nc1ccccc1Cl)NC1CCCCCCC1	-2%	1%	-1%	35µM*	3%	-4%
CCCCCCCCS(=O)c1sc2nc3c(cc2c1N)CCCC3 (stereo not drawn)	-24%	5%	-24%	·	·	·
Cc1ccc(-c2cc(-c3ccc(C)cc3)[n+](-c3ccccc3)c(-c3ccc(C)cc3)c2)cc1	3.5µM*	-2%	?	50%	1%	-2%
COc1cccc(NC(=O)Nc2cccnc2)c1	·	0%	·	-15%	5%	-1%
O=C(NNc1ccccc1[N+](=O)[O-])Nc1ccc(Cl)c(Cl)c1	-17%	-8%	i	25µM*	-15%	-19%
O=C(CC1S/C(=N/N=C/c2c[nH]c3ccccc23)NC1=O)Nc1ccccc1 (stereo not drawn)	9%	51%	1%	25µM*	-3%	15%
C#CCN(C[C@@H]1[C@@H](OC(=O)NCCCCCC)[C@@H](OC(=O)NCCCCCC)Cn2c(=O)ccc(=O)n21)S(=O)(=O)c1ccc(C)cc1	5.6µM*	1%	?	·	·	·
Cc1ccc(NS(=O)(=O)c2cccc(C(=O)NNC(=O)c3cccn3C)c2)c(C)c1	-19%	40%	-28%	16µM*	1%	1%
CCCN1C(=O)SC(CC(=O)Nc2ccc(C)cc2)C1=O (stereo not drawn)	-2%	-1%	·	-25%	-14%	11µM*
CCCC(=O)NC(c1ccccc1)c1ccc2cccnc2c1O (stereo not drawn)	?	-77%	?	-13%	-3%	?
CN(CC(=O)Nc1ccccc1Br)C(=O)c1ccccc1OCc1ccc(Cl)cc1	-35%	3%[11.6 µM]	0.1µM*	·	·	·
NC1=C(Cl)C(=O)c2ccc(S(N)(=O)=O)cc2C1=O	0.5µM*	-19%	?	·	·	·
SMILES	Vaccinia Venus	AMA1-RON2 inh	Vaccinia mCherry	AmpC no deterg	AmpC inh detg	SARS PLpro yeast
O=C(/C=C/c1cccc([N+](=O)[O-])c1)c1ccc([N+](=O)[O-])o1	13µM*	6%	?	·	·	·
COc1cnc(-c2ccccn2)nc1Sc1ccc(C)cc1	?	5%	?	46%	8%	?
Cc1ccccc1Cn1c2ccccc2c2cnn(CC(=O)NCCCc3ccccc3)c(=O)c21	-4%	·	-19%	·	20%	·
CN(C)c1ccc(/C=N/NC(N)=S)cc1[N+](=O)[O-]	4µM*	35%	3.5µM*	-12%	2%	9%
COc1ccccc1C(=O)N1CCOc2ccc(C(C)(O)CCn3cccn3)cc2C1 (stereo not drawn)	-9%	·	-14%	·	·	·
Cc1ccccc1C(=O)N/N=C/c1ccccn1	-7%	105%	-7%	-24%	-4%	-7%
C[n+]1cc2c3c(ccc2c2ccc4cc5c(cc4c21)OCO5)OCO3	10µM*	·	11µM*	·	·	·
Cc1nc2sccn2c1CN1CCC2(CC1)CC2C(=O)Nc1ccc2c(c1)OCO2 (stereo not drawn)	-9%	·	-14%	·	·	·
CNC(=O)COc1ccc(NC(=O)CCn2nc(-c3ccc(C)cc3)c3ccccc3c2=O)cc1	-11%	·	-21%	·	20%	·
CCN(CCC#N)c1ccc(/C=C/c2ccnc3ccccc23)cc1	-7%	·	0%	·	·	·
O=C1CCC[C@@H]2CC(N(Cc3cc4ccccc4s3)c3ccccc3)C[C@@H]3CCN1[C@H]23 (stereo partly drawn)	-11%	·	i	·	·	·
O=C(CSc1nnc(Nc2ccccc2F)s1)c1cc2ccccc2o1	-5%	13%	i	35µM*	-6%	-17%
CCN(CC)CCC(c1ccc(N(C)C)cc1)c1c(OC)cc(OC)c2c(-c3ccccc3)cc(=O)oc12 (stereo not drawn)	?	18µM*	?	187%	2%	-1%
Cc1ccc2c(c1)C(=O)C1(O)CCN(c3ccccc3)C1=N2 (stereo not drawn)	-11%[60.7 µM]	·	i	·	·	·
CC(NC(=O)Nc1ccc(Cl)cc1)c1ccc2c(c1)OCO2 (stereo not drawn)	7%	-7%	-13%	8.9µM*	?	6%
CN1CCc2cc(O)cc3c2[C@H]1Cc1ccc(O)c(O)c1-3	-22%	10µM*	?	·	·	·
C=CC(=O)Nc1cccc(Oc2ccnc(Nc3ccc(N4CCN(C)CC4)cc3)n2)c1	3.5µM*	?	?	·	·	·
COc1ccc([C@]23Cc4cc(C#N)ccc4C(O2)C2=C(CC4(CCCCC4)OC2=O)O3)cc1	·	·	·	-49%[11.4 µM]	-12%[22.9 µM]	-2%[6.58 µM]
CCN(CC)C(=O)CSc1nc2ccccc2c(=O)n1-c1cccc(OC)c1	·	-3%	·	42%	?	-2%
O=C(O)/C=C/C(=O)Nc1ccc(C2(c3ccc(NC(=O)/C=C/C(=O)O)cc3)c3ccccc3-c3ccccc32)cc1	·	-18%	·	13µM*	-9%	-3%
Cc1ccc([N+](=O)[O-])cc1-c1ccc(/C=C(\C#N)c2[nH]nc(N)c2C#N)o1	?	-2%[11.6 µM]	10µM*	32µM*	2%	4%
COc1cc(CNC2CCCC2)cc(Cl)c1OCc1ccccc1F	16µM*	0%	?	24%	-3%	-25%
